# Test results: the supplement of paper PMC10849652
# Targets with a hit are over-represented here; the source holds about 7,900 in all. About 0.6% of all pairs of compound and target were hits. Unmarked numbers belong to inactive results.
# Columns and labels:
# Assay in all cases: log2 fold change, soluble protein after heating vs DMSO (PISA); higher = thermal stabilisation; K562 cells, 10 uM, 30 min; active = over 0.2 and 3.5 SD of the protein, either way, in both replicates (recomputed)
# IRAK-1-4 Inhibitor I = compound: C1COCCN1CCN2C3=CC=CC=C3N=C2NC(=O)C4=CC(=CC=C4)[N+](=O)[O-] [IRAK-1-4 Inhibitor I]
# Summary of the method: (§1)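 Soluble protein was defined as the supernatant after 21,000xg for 90 min. It came from K562 cells at 2×10^6 cells/mL given 10 μM compound for 30 min, heated in aliquots for 3 min across 48°C-58°C, pooled, and extracted in PBS with 0.5% NP-40 at 4°C, and was quantified by TMTpro 16plex LC-MS/MS with equalised channel sums. Thermal stability against control samples, from duplicates, is reported as log2 fold change.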
# ibrutinib = compound: C=CC(=O)N1CCC[C@@H](n2nc(-c3ccc(Oc4ccccc4)cc3)c3c(N)ncnc32)C1 [ibrutinib]
# Summary of the method: as §1
# [1] = compound: CC(=O)c1cnc2ccc(-c3cc(Cl)c(O)c(Cl)c3)nc2c1N[C@H]1CC[C@H](CN(C)C)CC1
# Summary of the method: as §1
# ralimetinib = compound: CC(C)(C)Cn1c(N)nc2ccc(-c3[nH]c(C(C)(C)C)nc3-c3ccc(F)cc3)nc21 [ralimetinib]
# Summary of the method: as §1
# [2] = compound: CC(C)(O)CC(=O)NCCn1ccc2ncnc(Nc3ccc(Oc4cccc(C(F)(F)F)c4)c(Cl)c3)c21
# Summary of the method: as §1
# [3] = compound: CC(C)C1=C2N=C(C=C(N2N=C1)NCC3=CC=CC=C3)NCCCCCCN
# Summary of the method: as §1
# [4] = compound: CC(C)C[C@@H](C=O)NC(=O)[C@H](CC(C)C)NC(=O)[C@H](CC(C)C)NC(=O)OCc1ccccc1
# Summary of the method: as §1
# pinometostat = compound: CC(C)N(C[C@H]1O[C@@H](n2cnc3c(N)ncnc32)[C@H](O)[C@@H]1O)[C@H]1C[C@@H](CCc2nc3cc(C(C)(C)C)ccc3[nH]2)C1 [pinometostat]
# Summary of the method: as §1
# [5] = compound: CC1=C(C(CC(=O)N1)C2=CC=C(C=C2)C(F)(F)F)C(=O)NC3=C(C=C4C(=C3)C=NN4)F
# Summary of the method: as §1
# [6] = compound: CC1=C(C2=C(C=C1)C(=O)C3=CC=CC=C3N2CCCN)C
# Summary of the method: as §1
# [7] = compound: CC1=C(C=C(C=C1)NC(=O)C2=CC(=CC=C2)C(C)(C)C#N)NC3=CC4=C(C=C3)N=CN(C4=O)C
# Summary of the method: as §1
# [8] = compound: CC1=C(C=C(C=C1)NC(=O)C2=CC(=CC=C2)N(C)C)NC(=O)C3=CC=C(C=C3)O
# Summary of the method: as §1
# [9] = compound: CC1=CC=C(C=C1)SC2=C3C=C(SC3=CN=C2)C(=O)N
# Summary of the method: as §1
# [10] = compound: CC1=NC(=CC=C1)C2=C(N=C(N2)C(C)(C)C)C3=CC4=NC=CN=C4C=C3
# Summary of the method: as §1
# Nexturastat A = compound: CCCCN(Cc1ccc(C(=O)NO)cc1)C(=O)Nc1ccccc1 [Nexturastat A]
# Summary of the method: as §1
# vemurafenib = compound: CCCS(=O)(=O)Nc1ccc(F)c(C(=O)c2c[nH]c3ncc(-c4ccc(Cl)cc4)cc23)c1F [vemurafenib]
# Summary of the method: as §1
# [11] = compound: CCCS(=O)(=O)Nc1ccc(F)c(C(=O)c2c[nH]c3ncc(Cl)cc23)c1F
# Summary of the method: as §1
# [12] = compound: CCCc1cc(C)[nH]c(=O)c1CNC(=O)c1cc(-c2ccnc(N3CCN(C)CC3)c2)cc2c1cnn2C(C)C
# Summary of the method: as §1
# givinostat = compound: CCN(CC)Cc1ccc2cc(COC(=O)Nc3ccc(C(=O)NO)cc3)ccc2c1 [givinostat]
# Summary of the method: as §1
# barasertib = compound: CCN(CCCOc1ccc2c(Nc3cc(CC(=O)Nc4cccc(F)c4)[nH]n3)ncnc2c1)CCOP(=O)(O)O [barasertib]
# Summary of the method: as §1
# Chain of UniProt Q5T160 (Q5T160 whole entry, looked up): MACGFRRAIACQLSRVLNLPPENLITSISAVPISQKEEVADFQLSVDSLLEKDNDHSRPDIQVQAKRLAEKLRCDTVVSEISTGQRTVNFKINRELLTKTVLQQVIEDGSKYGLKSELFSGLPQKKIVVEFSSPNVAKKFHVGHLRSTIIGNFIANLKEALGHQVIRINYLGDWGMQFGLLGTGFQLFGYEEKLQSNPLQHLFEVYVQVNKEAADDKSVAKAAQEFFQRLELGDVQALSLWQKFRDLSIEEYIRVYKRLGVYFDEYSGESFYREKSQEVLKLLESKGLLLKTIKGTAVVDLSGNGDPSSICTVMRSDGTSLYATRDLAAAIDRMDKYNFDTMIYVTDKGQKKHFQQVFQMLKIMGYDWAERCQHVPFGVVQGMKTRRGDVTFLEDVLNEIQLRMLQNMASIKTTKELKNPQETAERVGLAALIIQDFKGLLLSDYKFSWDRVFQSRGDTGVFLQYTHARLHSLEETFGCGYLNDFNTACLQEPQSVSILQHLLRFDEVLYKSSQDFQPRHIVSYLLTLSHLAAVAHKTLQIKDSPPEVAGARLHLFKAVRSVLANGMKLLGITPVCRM
# Chain of UniProt P51812 (P51812 whole entry, looked up): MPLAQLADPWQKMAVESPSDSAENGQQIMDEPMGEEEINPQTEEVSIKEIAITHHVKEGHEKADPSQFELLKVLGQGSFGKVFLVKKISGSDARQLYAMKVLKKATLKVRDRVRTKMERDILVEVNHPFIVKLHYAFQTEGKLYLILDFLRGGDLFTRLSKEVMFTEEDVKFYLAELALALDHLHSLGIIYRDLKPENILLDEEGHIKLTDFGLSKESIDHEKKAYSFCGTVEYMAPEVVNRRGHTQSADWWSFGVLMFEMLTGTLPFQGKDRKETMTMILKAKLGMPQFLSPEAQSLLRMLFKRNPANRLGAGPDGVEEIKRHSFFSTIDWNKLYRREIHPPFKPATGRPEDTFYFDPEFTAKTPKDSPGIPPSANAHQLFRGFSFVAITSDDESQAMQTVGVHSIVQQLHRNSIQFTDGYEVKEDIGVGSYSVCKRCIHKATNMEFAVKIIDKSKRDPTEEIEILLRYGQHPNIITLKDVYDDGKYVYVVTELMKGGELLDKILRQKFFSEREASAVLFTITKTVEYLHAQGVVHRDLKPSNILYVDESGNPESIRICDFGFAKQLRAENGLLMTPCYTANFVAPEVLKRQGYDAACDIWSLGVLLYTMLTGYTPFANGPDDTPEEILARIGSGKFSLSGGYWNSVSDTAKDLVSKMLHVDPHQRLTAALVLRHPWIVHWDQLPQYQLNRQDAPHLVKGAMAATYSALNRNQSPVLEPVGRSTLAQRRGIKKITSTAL
# Chain of UniProt Q9NQG5 (Q9NQG5 whole entry, looked up): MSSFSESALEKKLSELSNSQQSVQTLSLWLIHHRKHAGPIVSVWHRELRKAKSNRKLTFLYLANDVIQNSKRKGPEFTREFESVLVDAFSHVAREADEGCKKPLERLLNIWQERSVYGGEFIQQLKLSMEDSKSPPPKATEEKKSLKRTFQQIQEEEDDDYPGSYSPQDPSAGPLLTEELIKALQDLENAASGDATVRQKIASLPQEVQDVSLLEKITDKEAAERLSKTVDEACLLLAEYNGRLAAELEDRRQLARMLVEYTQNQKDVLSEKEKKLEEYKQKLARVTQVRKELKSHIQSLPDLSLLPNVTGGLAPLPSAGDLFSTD
# Chain of UniProt O43819 (O43819 whole entry, looked up): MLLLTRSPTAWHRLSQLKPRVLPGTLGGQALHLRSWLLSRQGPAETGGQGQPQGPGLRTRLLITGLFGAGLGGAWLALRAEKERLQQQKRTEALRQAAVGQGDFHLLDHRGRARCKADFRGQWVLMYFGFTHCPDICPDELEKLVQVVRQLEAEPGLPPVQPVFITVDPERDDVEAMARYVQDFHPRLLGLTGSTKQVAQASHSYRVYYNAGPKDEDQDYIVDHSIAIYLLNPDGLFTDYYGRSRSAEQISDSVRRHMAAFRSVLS
# Chain of UniProt Q5RL73 (Q5RL73 whole entry, looked up): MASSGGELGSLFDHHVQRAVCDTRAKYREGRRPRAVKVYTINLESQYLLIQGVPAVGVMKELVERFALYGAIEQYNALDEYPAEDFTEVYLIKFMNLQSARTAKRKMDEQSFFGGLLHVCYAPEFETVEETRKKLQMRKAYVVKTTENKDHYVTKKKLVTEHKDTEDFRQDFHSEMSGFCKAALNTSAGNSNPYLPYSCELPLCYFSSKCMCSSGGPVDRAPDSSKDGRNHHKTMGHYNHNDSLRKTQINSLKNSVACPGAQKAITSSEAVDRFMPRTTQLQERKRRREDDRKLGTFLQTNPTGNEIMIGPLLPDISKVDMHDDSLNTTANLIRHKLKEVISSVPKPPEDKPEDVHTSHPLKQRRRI
# Chain of UniProt Q04864 (Q04864 whole entry, looked up): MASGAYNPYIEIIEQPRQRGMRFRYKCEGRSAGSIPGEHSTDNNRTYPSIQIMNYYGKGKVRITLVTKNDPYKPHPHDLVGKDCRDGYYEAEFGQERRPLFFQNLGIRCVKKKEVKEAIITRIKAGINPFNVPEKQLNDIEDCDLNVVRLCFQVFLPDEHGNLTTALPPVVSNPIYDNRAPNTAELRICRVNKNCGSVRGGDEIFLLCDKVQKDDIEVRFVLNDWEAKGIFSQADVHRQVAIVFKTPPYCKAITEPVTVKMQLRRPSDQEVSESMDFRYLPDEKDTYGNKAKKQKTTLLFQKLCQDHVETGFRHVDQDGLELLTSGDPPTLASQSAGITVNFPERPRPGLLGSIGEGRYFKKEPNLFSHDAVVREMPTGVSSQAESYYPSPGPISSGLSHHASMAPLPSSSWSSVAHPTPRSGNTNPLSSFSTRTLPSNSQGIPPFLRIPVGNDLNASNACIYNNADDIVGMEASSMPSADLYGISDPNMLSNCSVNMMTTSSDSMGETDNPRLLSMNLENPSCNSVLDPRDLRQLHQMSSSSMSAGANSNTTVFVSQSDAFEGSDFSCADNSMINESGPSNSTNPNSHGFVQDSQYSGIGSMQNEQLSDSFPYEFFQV
# Chain of UniProt Q01196 (Q01196 whole entry, looked up): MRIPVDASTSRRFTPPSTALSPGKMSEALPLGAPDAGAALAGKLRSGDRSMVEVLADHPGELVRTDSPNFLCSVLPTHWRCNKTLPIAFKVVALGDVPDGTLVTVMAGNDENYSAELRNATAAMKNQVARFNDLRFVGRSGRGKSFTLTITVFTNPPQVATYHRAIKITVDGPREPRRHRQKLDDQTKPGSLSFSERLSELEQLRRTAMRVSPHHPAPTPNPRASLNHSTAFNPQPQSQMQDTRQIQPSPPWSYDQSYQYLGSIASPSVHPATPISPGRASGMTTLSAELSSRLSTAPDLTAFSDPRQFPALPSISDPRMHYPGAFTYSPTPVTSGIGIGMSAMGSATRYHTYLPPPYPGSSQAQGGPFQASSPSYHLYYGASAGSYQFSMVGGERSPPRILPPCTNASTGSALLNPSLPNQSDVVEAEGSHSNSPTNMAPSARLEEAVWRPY
# Chain of UniProt Q8N5L8 (Q8N5L8 whole entry, looked up): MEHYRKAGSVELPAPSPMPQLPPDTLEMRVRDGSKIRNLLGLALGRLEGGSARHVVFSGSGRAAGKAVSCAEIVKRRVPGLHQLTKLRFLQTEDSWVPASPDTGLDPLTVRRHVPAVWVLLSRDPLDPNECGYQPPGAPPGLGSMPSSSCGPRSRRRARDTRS
# Chain of UniProt P60602 (P60602 whole entry, looked up): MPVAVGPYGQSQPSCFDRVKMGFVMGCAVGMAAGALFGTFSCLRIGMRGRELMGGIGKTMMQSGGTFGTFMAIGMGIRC
# Chain of UniProt Q99496 (Q99496 whole entry, looked up): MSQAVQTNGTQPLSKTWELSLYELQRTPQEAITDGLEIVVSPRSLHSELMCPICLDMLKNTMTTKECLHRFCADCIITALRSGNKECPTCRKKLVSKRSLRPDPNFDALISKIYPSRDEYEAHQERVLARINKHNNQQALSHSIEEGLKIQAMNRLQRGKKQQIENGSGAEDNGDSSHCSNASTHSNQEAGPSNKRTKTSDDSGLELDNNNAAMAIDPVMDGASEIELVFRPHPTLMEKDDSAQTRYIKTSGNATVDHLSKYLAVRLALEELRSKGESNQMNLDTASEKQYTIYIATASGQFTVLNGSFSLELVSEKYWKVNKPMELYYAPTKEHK
# Chain of UniProt Q9Y3L5 (Q9Y3L5 whole entry, looked up): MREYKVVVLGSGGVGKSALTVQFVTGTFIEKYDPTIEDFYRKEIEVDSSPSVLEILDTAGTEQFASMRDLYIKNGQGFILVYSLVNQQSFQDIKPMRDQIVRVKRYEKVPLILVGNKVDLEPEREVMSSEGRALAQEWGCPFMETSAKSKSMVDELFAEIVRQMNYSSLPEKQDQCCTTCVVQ
Target,log2 fold change (IRAK-1-4 Inhibitor I),log2 fold change (ibrutinib),log2 fold change [1],log2 fold change (ralimetinib),log2 fold change [2],log2 fold change [3],log2 fold change [4],log2 fold change (pinometostat),log2 fold change [5],log2 fold change [6],log2 fold change [7],log2 fold change [8],log2 fold change [9],log2 fold change [10],log2 fold change (Nexturastat A),log2 fold change (vemurafenib),log2 fold change [11],log2 fold change [12],log2 fold change (givinostat),log2 fold change (barasertib)
RPS6KA3 (UniProt P51812),0.03,-0.048,-0.194,-0.359 (active),-0.061,-0.076,0.121,0.011,0.01,0.001,-0.072,-0.157,0.021,0.01,0.015,0.001,0.016,0.042,-0.227,0.06
SCO2 (UniProt O43819),0.02,0.014,-0.06,0.142,-0.154,-0.071,0.024,0.054,–,0.07,-0.487 (active),-0.079,0.029,-0.003,0.269,0.05,0.029,0.059,0.03,0.153
RPRD1B (UniProt Q9NQG5),0,-0.021,-0.017,0,-0.06,-0.018,-0.028,-0.038,0.022,0.104,0.007,-0.021,-0.029,0.101,-0.054,0.05,0.07,-0.057,-0.064,0.007
RUNX1 isoform 8 (UniProt Q01196),-0.102,0.058,-0.207,-0.043,-0.138,-0.184,0.082,0.069,0.076,–,0.236,0.018,0.059,-0.045,-0.231,-0.026,0.046,0.088,0.076,-0.058
RALY (UniProt Q9UKM9),-0.315,0.001,-0.21,-0.029,0.055,-0.101,0.083,0.129,0.068,-0.311,0.091,-0.021,-0.05,0.105,0.358,-0.056,0.187,0.005,0.209,-0.138
RNF2 (UniProt Q99496),-0.024,0.086,0.001,–,-0.065,0.091,–,0.066,0.04,-0.058,0.155,–,0.051,0.022,0.024,-0.066,0.061,0.07,-0.04,-0.002
SLC19A1 (UniProt P41440),0.017,-0.025,-0.034,0.005,-0.061,0.104,0.045,0.052,-0.045,0.073,0.112,-0.054,-0.019,-0.023,-0.107,0.002,-0.031,-0.018,0.007,-0.011
RPP25L (UniProt Q8N5L8),-0.102,0.021,-0.004,0.049,-0.015,-0.293,0.035,-0.002,-0.014,-0.288 (active),-0.028,-0.015,0.036,0.02,-0.01,-0.034,-0.035,-0.048,-0.073,-0.025
RBM48 isoform 2 (UniProt Q5RL73),0.15,0.051,-0.018,0.004,0.004,0.156,-0.301,0.068,-0.099,-0.151,-0.708 (active),-0.13,-0.009,-0.007,0.04,–,-0.011,–,-0.03,-0.069
RARS2 (UniProt Q5T160),0.053,0.003,-0.012,-0.039,-0.081,-0.214,-0.061,-0.032,-0.011,-0.007,0.018,0.033,0.056,0.029,-0.027,0.019,0.05,-0.014,-0.037,0.017
RPS2 (UniProt P15880),-0.101,0.042,0.085,0.055,0.019,-0.004,0.061,0.222,0.032,-0.682 (active),0.006,0.009,-0.075,-0.036,0.192,-0.116,-0.099,0.084,-0.011,-0.095
SCAMP2 (UniProt H3BUB6),0.078,0.103,-0.171,-0.278,0.102,-0.055,0.192,0.053,0.111,0.059,-0.349,0.043,-0.166,-0.1,0.12,-0.266,-0.335,-0.232,-0.024,0.034
RABGAP1L isoform 5 (UniProt Q5R372),0.04,-0.031,-0.025,–,-0.057,-0.125,–,-0.17,-0.297,-0.271,-0.106,–,-0.047,-0.055,-0.009,–,-0.016,-0.197,-0.013,0
REL (UniProt Q04864),-0.046,-0.095,-0.017,0.037,-0.093,-0.074,0.062,0.089,-0.039,0.005,0.001,-0.044,0.033,-0.004,-0.053,0.044,0.077,-0.022,0.101,0.079
RAP2C (UniProt Q9Y3L5),–,0.016,-0.032,0.021,-0.107,0.148,0.048,–,-0.104,0.11,-0.064,0.052,-0.03,–,0,0.066,-0.13,-0.052,-0.044,-0.031
RBM26 isoform 3 (UniProt Q5T8P6),–,–,-0.528,–,–,–,–,–,–,–,0.017,–,–,–,–,–,–,–,–,–
SAFB2 (UniProt K7EQU4),-0.129,0.131,–,–,-0.042,–,–,-0.051,-0.31,–,–,–,–,0.057,0.111,–,–,–,–,0.295
ROMO1 (UniProt P60602),–,0.069,-0.044,-0.024,0.052,-0.051,-0.083,–,0.039,-0.077,0.087,-0.011,0.005,–,-0.066,–,-0.017,-0.082,-0.027,-0.036
